# Data as given in PubChem BioAssay AID493191 (Broad Institute, 2011).
# About 330 (25%) of roughly 1,300 compounds were called active. These entries were drawn from the full list. Entries with a potency or affinity are not part of this list. Unmarked numbers belong to inactive results. The rule behind the calls is not given here.
# Test: growth inhibition of MALME3 cells – cell-based, CellTiter-Glo, cherry-picked, orthogonal assay for MITF inhibitor project, dose response (AID 493191)
# Details: MALME3 melanoma viability, CellTiter-Glo luminescence, 24 h; series mostly up to 35 µM; activity change, negative = inhibition: at the top concentration
row,SMILES,"activity change, negative = inhibition"
1,CCN(CC)CCNC(=O)c1ccc(NC(=O)c2cccc(S(=O)(=O)N3c4ccccc4CC3C)c2)cc1 (stereo not drawn),-17.4%
2,Cc1ccc(NC(=O)c2cc(-c3cccs3)on2)cc1,4.72%
3,O=[N+]([O-])/C=C\c1ccc(N2CCCC2)c(F)c1,-33.7%
4,CN(C)c1ccc(C2=NOC(CN3C(=O)c4ccccc4S3(=O)=O)C2)cc1 (stereo not drawn),-4.73%
5,CN(CCC#N)C(=O)COC(=O)c1ccccc1C(=O)c1ccc(Cl)c([N+](=O)[O-])c1,-28.2%
6,O=C(COC(=O)c1ccc(F)c([N+](=O)[O-])c1)NC(=O)NCc1ccccc1,-8.85%
7,O=C(NCCNc1ccccc1[N+](=O)[O-])c1cc(F)c(F)cc1Cl,-1.12%
8,CCC(=O)Nc1cc(C(=O)OCC(=O)c2ccccc2Cl)ccc1C,1.33%
9,Cn1cccc1C(=O)NC(=O)COC(=O)c1ccc(S(C)(=O)=O)c([N+](=O)[O-])c1,-11.1%
10,O=C(NC1CC1)C1CCN(S(=O)(=O)c2ccc(Cl)c([N+](=O)[O-])c2)CC1,-35.8%
11,N/C(=N\OC(=O)Cc1cccs1)c1ccccc1,3.27%
12,Cc1ccn2c(Nc3ccccc3)c(-c3ccccn3)nc2c1,-31.3%
13,O=C(NC1CCCCC1)C(c1cccnc1)N(C(=O)CCl)c1cccc(Cl)c1 (stereo not drawn),-10.9%
14,CC1Cc2cc(-c3csc(N)n3)ccc2O1 (stereo not drawn),6.44%
15,COc1ccccc1NS(=O)(=O)c1cc(NC(=O)c2ccc(Cl)nc2)ccc1Cl,-5.32%
16,O=C(O)c1ccc(C(=O)Nc2ccc(F)cc2)cc1,-0.194%
17,O=C(Cc1ccccc1)Nc1ccc(NC(=O)c2ccco2)nc1,7.46%
18,CCOc1ccc(NC(=O)c2ccccn2)cc1,-30.9%
19,CCOC(=O)c1ccc(NC(=O)c2ccnn2C)cc1,7.79%
20,COc1ccc(NC(=O)c2cc(-c3ccccc3Cl)on2)cc1,1.29%
21,CCOC(=O)c1ccc(NC(=O)c2ccc(C)c(S(=O)(=O)N3CCOCC3)c2)cc1,-8.59%
22,CCOc1ccc(C(=O)Nc2cccc(C(=O)O)c2C)cc1Cl,7.12%
23,O=C1c2ccccc2S(=O)(=O)N1Cc1nc2ccccc2s1,-1.34%
24,Cc1ccc2nc(-c3ccncc3)[nH]c2c1,-13.6%

row,SMILES,"activity change, negative = inhibition"
1,Fc1ccc(-c2nnc(-c3ccc(F)cc3)o2)cc1,-8.09%
2,COCCCn1[nH]c2c3c(ccc2c1=O)C(=O)c1ccccc1C3=O,-28.8%
3,O=C(Nc1nc2ccsc2c(=O)s1)C1CCC1,6.31%
4,CN(c1ccc(O)cc1)c1nc(O)c(C2=c3ccccc3=NC2=O)s1,-6.42%
5,Cn1cc(C(=O)N/N=C/c2c(O)ccc3ccccc23)ccc1=O,-16.5%
6,Cc1cccc(-c2nc(C#N)c(NCc3ccco3)o2)c1,10.1%
7,O=C(NC1CCCCCC1)c1cc2ccccc2oc1=O,-3.85%
8,O=C(Nc1ccccc1)C1Cc2ccccc2CN1C(=O)c1ccco1 (stereo not drawn),-4.95%
9,C=CCNc1nc(-c2ccccn2)nnc1-c1ccccc1,-18.7%
10,COc1ccc(NC(=O)Nc2ccc(F)c(F)c2)c(OC)c1,18.8%
11,CCOC(=O)c1ccc2c(c1)n(CC)c(/C=C/N(C)c1ccccc1)[n+]2CC,-27.6%
12,CCn1c(/C=C/N(C)c2ccccc2)[n+](CC)c2ccc(Cl)cc21,-25.4%
13,Nc1c2c(=O)oc(-c3ccccc3)cc2nn1-c1ccccc1,-0.126%
14,COc1cc(C(=O)Oc2c(CN3CCOCC3)cc(Cl)c3cccnc23)cc(OC)c1OC,-44.2%
15,COc1cccc(C(=O)N/N=C(/c2ccccc2)c2ccccn2)c1,-23.3%
16,O=c1nc(N/N=C/c2ccccn2)cn[nH]1,-15.8%
17,CC(C)c1ccc(CNc2ncccn2)cc1,-7.32%
18,CCCCN1CCc2c1nc1ccc(Br)cc1c2N,-43%
19,CCCOc1ccc(-c2c(=O)n(O)c3ccccc3[n+]2[O-])cc1,-6.65%
20,BrC(=C\c1ccccc1)/C=N/n1cnnc1,-26.2%
21,Cc1ccc(C#CC[N+]2(CC#Cc3ccc(C)cc3)CCCCC2)cc1,-38.5%
22,CC(C)N1C/C(=C/c2cccnc2)C(=O)/C(=C/c2cccnc2)C1,-31.7%
23,CN1C/C(=C/c2cccnc2)C(=O)/C(=C/c2cccnc2)C1,11%
24,Cc1cccc(OCc2nc3ccccc3n2C)c1,1.51%

row,SMILES,"activity change, negative = inhibition"
1,O=S(=O)(c1ccc(F)cc1)c1snnc1-c1ccccc1,-12.4%
2,CCCOc1ccc(C(=O)C(CN2CCCC2)c2ccccc2)cc1 (stereo not drawn),-37.2%
3,O=C(/C=C/c1ccccc1Cl)NC1CCCCC1,8.1%
4,O=C(CSc1ccc(Cl)cc1)NC1CCCC1,-1.8%
5,O=C(CCCN1C(=O)S/C(=C\c2ccccc2)C1=O)NNC(=O)c1ccccc1O,-9.65%
6,N/C(=N\OC(=O)c1ccccc1Cl)c1ccccn1,-32.8%
7,Cc1ccc(C(=O)c2no[n+]([O-])c2C(=O)c2ccc(C)cc2)cc1,-26.9%
8,CN(C)c1ccc(/C=N\NC(=O)c2cccc3cc[nH]c23)cc1,1.73%
9,CCOC(=O)N1CCN(C(=O)c2ccc(Cn3c(=S)[nH]c4ccc(Br)cc4c3=O)cc2)CC1,-20.7%
10,CCC(=O)N1CCN(c2ccc(Cl)cc2NC(=O)c2ccc([N+](=O)[O-])o2)CC1,-43.4%
11,Cn1c(/C(C#N)=C/c2ccc(-c3ccc(S(N)(=O)=O)cc3)o2)nc2ccccc21,-11.6%
12,Clc1c(-c2ccccc2)nc2ccccn12,4.22%
13,Cc1cc(N2CCOCC2)n2ncc(-c3ccccc3Cl)c2n1,-2.42%
14,Cc1cc(C(=O)CN2C(=O)c3ccccc3S2(=O)=O)c(C)n1-c1ccccc1,-2.78%
15,C#Cc1cccc(NC(=O)CSc2nnc(-c3ccc(C(F)(F)F)cn3)o2)c1,7.2%
16,CCCN(CC(=O)Nc1ccccc1C)C(=O)CCl,-20.5%
17,Cc1ccc(CC(=O)Nc2ccc(Cl)cn2)cc1,7.43%
18,Cc1ccc2c(c1)Oc1ccc(NC(=O)CCl)cc1C(=O)N2,-38.9%
19,CS(=O)(=O)c1ccc2nc(NC(=O)c3ccccc3Br)sc2c1,13.2%
20,O=C(c1ccc(F)cc1)C(CN1CCOCC1)c1ccccc1 (stereo not drawn),-21.3%
21,COc1ccc(S(=O)NC2CCCCC2)c(OC)c1C (stereo not drawn),-5.41%
22,COc1cc(CN2CCC(Cc3ccccc3)CC2)cc(OC)c1OC,7.73%
23,CC(=O)c1ccc(S(=O)(=O)N2CCN(C(=O)/C=C/c3ccc4ccccc4n3)CC2)cc1,-3.46%
24,COc1ccc(NC(=O)c2cc3ccccc3[nH]2)cc1,3.96%

row,SMILES,"activity change, negative = inhibition"
1,COc1ccc2cc3cc(C(=O)NCCc4ccc(OC)c(OC)c4)oc3nc2c1,-18.4%
2,Cc1cc(O)ccc1Nc1nc(-c2cccnc2)cs1,3.74%
3,CCOC(=O)C1CCCN(C(=O)C2CCN(S(=O)(=O)CC)CC2)C1 (stereo not drawn),1.71%
4,CCOc1ccc(OCc2ccc(C(=O)N/N=C(\C)c3ccccn3)cc2)cc1,-39.2%
5,CCOC(=O)c1ccc(NC(=O)CC2SCCNC2=O)cc1 (stereo not drawn),-0.676%
6,CCOC(=O)c1ccc(NC(=O)Cc2cccs2)cc1,-16.7%
7,CCc1ccc(Nc2nc(C)cc(C)n2)cc1,-3.27%
8,COc1ccccc1-c1nnc(-c2ccc(C)cc2)o1,-5.25%
9,COCCNC(=O)c1cc2sc3ccccc3c2s1,8.29%
10,O=C(N/N=C/c1cc(Cl)ccc1O)c1ccncc1,-30.2%
11,COc1cc2nc(SCC(=O)NCc3ccco3)n(Cc3ccc(Cl)cc3)c(=O)c2cc1OC,-14.3%
12,CCCCCCN1C=CC(=C2C(=O)c3ccccc3C2=O)C=C1,-26.2%
13,CC1CCN(Cc2nc(-c3ccc(Cl)cc3)no2)CC1,3.04%
14,CC1CC(C)C[N+](=C2C=C(N3CCCC3)CC(C)(C)C2)C1 (stereo not drawn),-24.1%
15,Cc1ccc(C(=O)C[n+]2cc(-c3ccc(C)cc3)n3c2CCCCC3)cc1,-45%
16,Cc1ccc(C(=O)NC2=NCCS2)cc1Cl,-3.46%
17,C=CC[n+]1c(-c2ccc(C)cc2)csc1Nc1ccc(NC(C)=O)cc1,3.35%
18,CCOc1ccc2nc(NC(=O)Cc3cccs3)sc2c1,3.36%
19,CC(C)(CO)NC(=O)c1ccc2nc(Cc3cccc(Cl)c3)oc2c1,-0.565%
20,Cc1nn(C)cc1/C=C/C(=O)c1cccs1,11%
21,CCOc1ccc(-n2c(-c3ccc(Br)cc3)c[n+]3c2CCCCC3)cc1,-27.9%
22,O=C1c2ccccc2C(=O)N1CCSc1ccccc1,0.331%
23,COc1cc(OC)cc(C(=O)Nc2ccc3c(c2)OCCO3)c1,-37.2%
24,COc1cccc(NC(=O)Nc2cccc(C(=O)O)c2)c1,-7.18%

row,SMILES,"activity change, negative = inhibition"
1,CCN(C(=O)c1ccco1)c1nc(-c2ccc(OC)cc2)cs1,1.88%
2,COc1cc2c(cc1O)C(SC)=NC(C)(C)C2,-2.97%
3,CC(C)c1ccc(/C=N/Nc2ccc(C(=O)O)cc2)cc1,5.55%
4,CCN1c2ccccc2NC2C1C(C(C)=O)C(=O)N2c1ccc(Cl)cc1 (stereo not drawn),-8.47%
5,Cc1nc(NCCOc2ccccc2)sc1C(=O)Nc1ccccc1,-14.8%
6,CCOC(=O)c1sc(-c2ccccc2)cc1N,-45.5%
7,CCOC(=O)c1c(C)[nH]c(C)c1C(=O)COC(=O)c1ccc([N+](=O)[O-])s1,-39.1%
8,COc1ccc(C)cc1Nc1nc(N)c2cc(OC)c(OC)cc2n1,10.8%
9,CC(C)CC(=O)NC(c1cccs1)c1ccc2cccnc2c1O (stereo not drawn),-25.5%
10,N/C(=N\OC(=O)c1ccncc1)c1cccc([N+](=O)[O-])c1,2.54%
11,Cc1c(C#N)c(NC(=O)CCl)n(Cc2ccccc2)c1C,-33.6%
12,Cc1ccc(OCC(=O)Nc2ccccc2F)cc1,2.26%
13,Fc1cccc(Cl)c1CSc1nnc(-c2ccncc2)o1,7.71%
14,CC(=O)N/C(N)=N/c1nc(=O)c2ccccc2s1,1.17%
15,NC(=O)c1c(NC(=O)c2cccnc2)sc2c1CCCCC2,4.25%
16,CCOc1ccc(N/C=C/C(=O)c2ccc(OC)c(OC)c2)cc1,-6.29%
17,OCCNc1c2ccccc2nc2ccccc12,-5.45%
18,Clc1ccc(-c2noc(CN3CCOCC3)n2)cc1,6.68%
19,NNC(=O)Cn1c(SCc2ccccc2)nc2ccccc21,5.17%
20,O=C(Nc1ccc([N+](=O)[O-])cc1)c1ccccc1,11.7%
21,COc1ccc(N/C=C\C(=O)c2ccc3ccccc3c2)cc1,1.62%
22,COc1ccc(-c2csc(Nc3ccccn3)n2)cc1OC,-15.7%
